29 molecules from PubChem BioAssay can be followed below.

This experiment in a line: probe aEGFR binding to arrayed compounds – biochemical, biotinylated probe, 635/667 nm fluorescence, primary screen (AID 1097).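 Further: probe is a biotinylated anti-EGFR antibody binding compounds printed on slides; score combines fluorescence near 667 nm and signal to noise of each spot.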 The settings on record: small-molecule microarray, higher = more signal.
Consider `C=C(/C(=C/C[C@H](OC(C)=O)c1ccccc1OCCO)c1cc(C(=O)OC)ccc1OC)C(C)C`, for which the composite z-score worked out at 0.509. The figure for `C[N+](C)(C)CCCC[C@@H]1NC(=O)[C@H]2C[C@@H](C(=O)NCCCCCCN)[C@@H](c3ccc(O)cc3)N2C1=O` is 0.155.

Molecule `COc1ccccc1CN1C(=O)c2ccccc2[C@](Cc2ccccc2I)(C(=O)NCC(F)(F)F)[C@@H]1c1ccc(CO)cc1` registered a composite z-score of 0.0024.

Molecule `O=C(NCc1ccccc1)[C@@H]1c2ccccc2C(=O)N(Cc2ccccc2C(F)(F)F)[C@H]1c1ccc(CO)cc1` displayed a composite z-score of -0.212. On to `COC(=O)[C@H](Cc1ccccc1)N1CC(/C=C/C2CC2)=C[C@H]1[C@H](O)Cc1ccccc1`, for which the composite z-score is -0.0343. The molecule `CCOC(=O)C1=CC[C@@H](c2ccc(OCc3ccccc3)c(OC)c2)N(S(=O)(=O)c2ccc(C)cc2)[C@H]1c1ccc(SC)cc1` returned a composite z-score of 0.206. The molecule `COc1cccc(/C=C/C=O)c1` showed a composite z-score of 0.198. The result for `CC(=O)NCCCC[C@@H]1NC(=O)[C@H]2C[C@@H](C(=O)NCCCC[N+](C)(C)C)[C@@H](c3cccc(OCCO)c3)N2C1=O` reads 0.162; that for `O=C1C2C=CC(C(O)c3ccccc3)N(Nc3ccccc3F)C2C(=O)N1c1ccccc1` (centres undefined), -0.067; that for `CCOC(=O)C[C@H]1[C@H](OC(=O)c2ccccc2-c2ccccc2)[C@@H](NC(=O)c2ccc(-c3ccccc3)cc2)c2cc(OCCCO)ccc2N1C(=O)c1ccc2ccccc2n1`, 0.2. With `CO[C@]12C=C(Br)[C@@H](C[C@@H]1c1cccc(C)c1)[C@@]1(CO1)C2=O`, the composite z-score is -0.115. The figure for `[N-]=[N+]=Nc1ccccc1[C@@H]1OC(c2ccc(OCCCO)cc2)=N[C@]1(Cc1ccccc1)C(=O)NCC(O)CO` (some centres undefined) is 0.206; for `COc1ccc([Si](C)(C)[C@@H]2[C@@H](CCn3cc([C@H](O)c4ccccc4)nn3)O[C@]3(C(=O)N(Cc4ccc(N5CCC5=O)cc4)c4ccccc43)[C@H]2C)cc1` it is -0.313; for `C=CCC(OC(C)=O)[C@@H]1[C@@H](N(Cc2ccc(-c3cccc(C(F)(F)F)c3)o2)C(=O)c2ccc(C)cc2)c2cc(OCCCO)ccc2N1C(=O)c1ccc2ccccc2c1` (some centres undefined) it is -0.125. `C=CCC(OC(C)=O)[C@@H]1[C@@H](N(Cc2cccc3ccccc23)C(=O)Cc2ccc(F)cc2)c2cc(OCCCO)ccc2N1C(=O)c1ccc2ccccc2n1` (some centres undefined): the composite z-score is -0.0897.

`C[C@H]1NC(=O)[C@@]23C(=O)N[C@@H](Cc4ccccc4)C2[C@H](C)[C@@]2(C)O[C@H]2C3/C=C/C/C=C\CNC(=O)[C@H](Cc2ccccc2)NC1=O` (some centres undefined) came in with a composite z-score of -0.096. For `CCCCCCCCCCC(O)C1C=CC2C(=O)N(C)C(=O)C2N1Nc1ccc([N+](=O)[O-])cc1[N+](=O)[O-]` (centres undefined), the composite z-score was 0.153.

With `NCCCCCCNC(=O)[C@@H]1C[C@@H]2C(=O)N[C@@H](CCCCN)C(=O)N2[C@@H]1c1cccc(OCCO)c1`, the composite z-score came out at 0.393. As for `N#Cc1ccc(C(O)C2C=CC3C(=O)N(c4ccccc4)C(=O)C3N2Nc2ccccc2)cc1` (centres undefined), the composite z-score amounted to 0.104. The figure for `CC1=C([C@H](O)CCc2ccccc2)[C@H](CO)[C@@H]2C(=O)N(C)C(=O)[C@@H]2C1` is -0.154. Molecule `CCOC(=O)C1=CC[C@@H](c2cccc(Cl)c2)N(S(=O)(=O)c2ccc(C)cc2)C1` had a composite z-score of -0.0803.

Turning to `COCCOC(=O)N1C(=O)[C@@]2(c3cc(C#Cc4ccc(OC)cc4)ccc31)[C@H](C(=O)Nc1nc3ccccc3s1)[C@H]1C(=O)O[C@H](c3ccccc3)[C@H](c3ccccc3)N1[C@@H]2c1ccc(O)cc1`, the composite z-score was found to be 0.213. In the case of `COc1ccc(C#Cc2ccc3c(c2)[C@]2(C(=O)N3)[C@H](c3ccc(O)cc3)N3[C@H](c4ccccc4)[C@H](c4ccccc4)OC(=O)[C@H]3[C@@H]2C(=O)O)cc1`, the composite z-score was -0.0507. The figure for `CC(C)C[C@@H]1NC(=O)[C@@H]2C[C@H](C(=O)NCCCCCN)[C@H](c3ccc(O)cc3)N2C1=O` is -0.0078; for `CN1C(=O)C2C=CC(C(O)c3ccc(F)cc3)N(Nc3ccccc3)C2C1=O` (centres undefined) it is 0.0034; for `CCC[C@@H]1C[C@@]1(CCC)[C@@H](NC(=O)OCc1ccccc1)c1ccc(-c2ccccc2)cc1` it is -0.186. In turn, `COc1ccc(NC(=O)O[C@H]2[C@H](OC(=O)Nc3ccccc3)[C@H](OC(=O)Nc3ccccc3)[C@@H](OC)O[C@@H]2CO)cc1` showed a composite z-score of 0.644. The figure for `CC(C)[Si](C#C[Si](C(C)C)(C(C)C)C(C)C)(O[C@H](C)c1cn([C@H](CO)Cc2ccccc2)nn1)C(C)C` is -0.133. Regarding `[N-]=[N+]=NCc1ccccc1[C@@H]1OC(c2ccc(OCCCO)cc2)=N[C@]1(CCS(=O)(=O)c1ccccc1)C(=O)NCC(O)CO` (some centres undefined), the composite z-score is -0.0435.
